Results from PubChem BioAssay (NCI).
About 79,000 compounds went through this panel and 15% of them were active in at least one assay; those are over-represented in the sample as a whole. Rule as the data show it: active = growth inhibition above about 70%; inactive = the rest.

Key:
[1] = NCI Yeast Anticancer Drug Screen. Data for the rad50 strain (AID 155);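 also: 0% = growth of vehicle-only cultures of the same strain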; conditions: S. cerevisiae rad50 strain growth inhibition; at 50.0 µM; active compounds read high
Procedure, shortened: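 Compounds were tested on a yeast strain with an engineered DNA damage repair alteration; the reported value is growth inhibition normalised to vehicle treatment.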

[2] = NCI Yeast Anticancer Drug Screen. Data for the mec2-1 strain (AID 157); conditions: S. cerevisiae mec2-1 strain, at 50.0 µM, active compounds read high
Procedure, shortened: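 Growth inhibition is read against vehicle-treated controls after compound exposure of the mec2-1 yeast strain, which is defective in DNA damage repair or cell cycle control.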

[3] = NCI Yeast Anticancer Drug Screen. Data for the sgs1 mgt1 strain (AID 161);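 also: 0% = growth of cultures given vehicle only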; conditions: S. cerevisiae sgs1 mgt1 strain, at 50.0 µM, active compounds read high
Procedure, shortened: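 Compounds are added to genetically altered yeast, and growth is compared with cultures given vehicle alone to give percent inhibition.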

[4] = NCI Yeast Anticancer Drug Screen. Data for the cln2 rad14 strain (AID 165);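 also: 0% = growth equal to vehicle treated cultures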; conditions: S. cerevisiae cln2 rad14 strain, at 50.0 µM, active compounds read high
Procedure, shortened: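 Growth inhibition, relative to vehicle-treated controls, is the read-out. The test organism is a yeast strain with defined genetic alterations, cln2 rad14.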

[5] = NCI Yeast Anticancer Drug Screen. Data for the bub3 strain (AID 167); conditions: S. cerevisiae bub3 mutant strain, at 50.0 µM, active compounds read high
Procedure, shortened: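 Growth of a checkpoint-deficient yeast mutant is measured after compound exposure. Values represent inhibition relative to vehicle.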

[6] = NCI Yeast Anticancer Drug Screen. Data for the mlh1 rad18 strain (AID 175); conditions: S. cerevisiae mlh1 rad18 strain growth inhibition; at 50.0 µM; active compounds read high
Procedure, shortened: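 Cells of a genetically altered yeast strain, deficient in DNA damage repair, were treated with compound. Their growth was then compared with that of vehicle-treated cultures to give inhibition.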

Measured: growth inhibition

O=c1ccc2c([nH]1)CCCC2
inactive: [1] -8.25% | [2] -8.25% | [3] -30.9% | [4] 1.35% | [5] -9.15% | [6] 0.55%

Cc1cc([N+](=O)[O-])cc(C)c1N
inactive: [1] 1.6% | [2] -11% | [3] 3.3% | [4] -15% | [5] -4.5% | [6] 7.15%

CC(=O)N(C)c1ccc(N=CN(C)C)cc1
inactive: [1] -80.3% | [2] -27.5% | [3] -34.3% | [4] -11.8% | [5] 2.9% | [6] -27.9%
